PubChem BioAssay (NCATS)
Inconclusive results are not listed. Active and inactive are the calls of the source. The call rests on the fitted dose curve; in most records, active means well fitted cell-killing curve with a large enough effect; inconclusive means small, poorly fitted or top-dose-only effect, or effect the other way; inactive means no such curve, though single readings can be large or run the other way.

What was measured:
[1] = Quantitative High-Throughput drug screen in 47 multiple myeloma cell lines against the NCATS MIPE library collection: LP1_DSMZ cell viability assay (AID 1918982); further: nearly all actives have a fitted effect of over 35% in size
Procedure, shortened: (§1)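 ATP-based CellTiter-Glo luminescence after 48 h drug exposure (37 °C, 5% CO2) of 500 myeloma cells per well. DMSO-only wells set 100% viability, media-only wells 0%; MIPE 4.0 library added by pin tool.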

[2] = Quantitative High-Throughput drug screen in 47 multiple myeloma cell lines against the NCATS MIPE library collection: L363_DSMZ cell viability assay (AID 1918984); further: nearly all actives have a fitted effect of over 40% in size
Procedure, shortened: as §1

[3] = Quantitative High-Throughput drug screen in 47 multiple myeloma cell lines against the NCATS MIPE library collection: KMS34_JCRB cell viability assay (AID 1918985); further: nearly all actives have a fitted effect of over 40% in size
Procedure, shortened: as §1

[4] = Quantitative High-Throughput drug screen in 47 multiple myeloma cell lines against the NCATS MIPE library collection: OCIMY5_PLB cell viability assay (AID 1918988); further: nearly all actives have a fitted effect of over 65% in size
Procedure, shortened: as §1

[5] = Quantitative High-Throughput drug screen in 47 multiple myeloma cell lines against the NCATS MIPE library collection: SKMM1_PLB cell viability assay (AID 1919863); conditions: SKMM1 myeloma viability, CellTiter-Glo ATP, 48 h; viability: hits give low values; further: nearly all actives have a fitted effect of over 35% in size
Procedure, shortened: as §1

[6] = Quantitative High-Throughput drug screen in 47 multiple myeloma cell lines against the NCATS MIPE library collection: U266_ATCC cell viability assay (AID 1919864); further: nearly all actives have a fitted effect of over 35% in size
Procedure, shortened: as §1

[7] = Quantitative High-Throughput drug screen in 47 multiple myeloma cell lines against the NCATS MIPE library collection: XG6_PLB cell viability assay (AID 1919865); further: nearly all actives have a fitted effect of over 40% in size
Procedure, shortened: as §1

[8] = Quantitative High-Throughput drug screen in 47 multiple myeloma cell lines against the NCATS MIPE library collection: XG1_PLB cell viability assay (AID 1919866); further: nearly all actives have a fitted effect of over 35% in size
Procedure, shortened: as §1

[9] = Quantitative High-Throughput drug screen in 47 multiple myeloma cell lines against the NCATS MIPE library collection: VP6_DJ cell viability assay (AID 1919867); further: nearly all actives have a fitted effect of over 40% in size
Procedure, shortened: as §1

[10] = Quantitative High-Throughput drug screen in 47 multiple myeloma cell lines against the NCATS MIPE library collection: UTMC2_PLB cell viability assay (AID 1919868); conditions: CellTiter-Glo ATP luminescence, 48 h; viability (% of DMSO control): at 45.8 µM (top of the series); further: nearly all actives have a fitted effect of over 55% in size
Procedure, shortened: as §1

[11] = Quantitative High-Throughput drug screen in 47 multiple myeloma cell lines against the NCATS MIPE library collection: PCM6_Riken cell viability assay (AID 1919870); further: nearly all actives have a fitted effect of over 30% in size
Procedure, shortened: as §1

[12] = Quantitative High-Throughput drug screen in 47 multiple myeloma cell lines against the NCATS MIPE library collection: RPMI8226_ATCC cell viability assay (AID 1919871); further: nearly all actives have a fitted effect of over 30% in size
Procedure, shortened: as §1

[13] = Quantitative High-Throughput drug screen in 47 multiple myeloma cell lines against the NCATS MIPE library collection: OPM2_DSMZ cell viability assay (AID 1919872); further: nearly all actives have a fitted effect of over 30% in size
Procedure, shortened: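 Approved and investigational drugs from MIPE 4.0 were added by pin tool to 500 cells per well. After 48 hours at 37C, ATP-based CellTiter-Glo luminescence indicated remaining viability.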

[14] = Quantitative High-Throughput drug screen in 47 multiple myeloma cell lines against the NCATS MIPE library collection: KMS11_JCRBsus cell viability assay (AID 1919873); further: nearly all actives have a fitted effect of over 50% in size
Procedure, shortened: as §1

[15] = Quantitative High-Throughput drug screen in 47 multiple myeloma cell lines against the NCATS MIPE library collection: KMS28BM_JCRB cell viability assay (AID 1919874); further: nearly all actives have a fitted effect of over 35% in size
Procedure, shortened: as §1

[16] = Quantitative High-Throughput drug screen in 47 multiple myeloma cell lines against the NCATS MIPE library collection: OCIMY7_PLB cell viability assay (AID 1918987); conditions: OCI-MY7 myeloma viability, CellTiter-Glo ATP, 48 h; viability (% of DMSO): at 45.8 µM (top of the series); further: nearly all actives have a fitted effect of over 65% in size
Procedure, shortened: as §1

[17] = Quantitative High-Throughput drug screen in 47 multiple myeloma cell lines against the NCATS MIPE library collection: OPM1_PLB cell viability assay (AID 1918989); further: nearly all actives have a fitted effect of over 40% in size
Procedure, shortened: as §1

[18] = Quantitative High-Throughput drug screen in 47 multiple myeloma cell lines against the NCATS MIPE library collection: PE2_PLB cell viability assay (AID 1919869); further: nearly all actives have a fitted effect of over 35% in size
Procedure, shortened: as §1

[19] = Quantitative High-Throughput drug screen in 47 multiple myeloma cell lines against the NCATS MIPE library collection: KMS28PE_JCRB cell viability assay (AID 1918983); further: nearly all actives have a fitted effect of over 35% in size
Procedure, shortened: as §1

Measured: Potency
Potency means the concentration at half of the fitted maximal effect.

C=CC(=O)N1CCc2ccc(-n3c(=O)ccc4cnc5ccc(-c6cnn(C)c6)cc5c43)cc21
active: [1] 1480 nM | [2] 833 nM | [3] 935 nM | [4] 3320 nM | [5] 1320 nM | [6] 3320 nM | [7] 2960 nM | [8] 1320 nM | [9] 2960 nM | [10] 1050 nM | [11] 1660 nM | [12] 1050 nM | [13] 2350 nM | [14] 418 nM | [15] 2960 nM

CCc1cnn2c(NCc3ccc[n+]([O-])c3)cc(N3CCCC[C@@H]3CCO)nc12
active: [1] 16.6 nM | [2] 23.5 nM | [3] 14.8 nM | [16] 41.8 nM | [4] 20.9 nM | [17] 26.4 nM | [5] 33.2 nM | [6] 37.2 nM | [8] 23.5 nM | [9] 18.7 nM | [10] 18.7 nM | [18] 29.6 nM | [11] 10.5 nM | [12] 37.2 nM | [13] 29.6 nM | [14] 20.9 nM | [15] 29.6 nM

CCCCCN=C(N)NN=Cc1c[nH]c2ccc(OC)cc12
active: [19] 10500 nM | [2] 2090 nM | [3] 7430 nM | [16] 2960 nM | [4] 3720 nM | [17] 11800 nM | [5] 296 nM | [8] 2350 nM | [18] 4180 nM | [12] 14800 nM | [13] 10500 nM

Cn1cc(-c2cnn3c(N)c(Br)c([C@H]4CCCNC4)nc23)cn1
active: [19] 13200 nM | [2] 59 nM | [3] 935 nM | [16] 1180 nM | [4] 332 nM | [17] 833 nM | [6] 7430 nM | [7] 264 nM | [8] 526 nM | [9] 662 nM | [10] 662 nM | [18] 1050 nM | [11] 662 nM | [12] 7430 nM | [13] 14800 nM | [14] 5260 nM | [15] 4690 nM

N#Cc1cc(NC(=O)Nc2nnc(-c3ccncc3)s2)ccc1-c1cn[nH]c1
active: [4] 14800 nM
inactive: [1] | [11] | [12] | [13] | [14] | [15]

Cc1cc(-c2nnc3n2CCCCC3)c(C)n1-c1ccccc1
inactive: [1] | [17] | [6] | [8] | [9] | [10] | [18] | [13] | [14]
active: [4] 23500 nM

C=C1CCC2[C@](C)(CO)C(O)CC[C@]2(C)C1CC=C1C(=O)OCC1O (some centres undefined)
active: [4] 42900 nM | [12] 17.1 nM
not listed: [2] | [3] | [5] | [10] | [16] | [18] | [19]
inactive: all other assays above

O=[N+]([O-])c1cn2c(n1)OC[C@@H](OCc1ccc(OC(F)(F)F)cc1)C2
active: [6] 18700 nM
not listed: [2] | [5] | [9] | [10] | [16] | [18] | [19]
inactive: all other assays above

O=C(C=Cc1ccc(CN(CCO)CCc2c[nH]c3ccccc23)cc1)NO
active: [19] 132 nM | [2] 59 nM | [3] 105 nM | [16] 83.3 nM | [4] 66.2 nM | [17] 66.2 nM | [5] 187 nM | [6] 264 nM | [7] 235 nM | [8] 166 nM | [9] 59 nM | [18] 166 nM | [11] 132 nM | [12] 235 nM | [13] 209 nM | [14] 52.6 nM | [15] 52.6 nM

NC(=O)Nc1cc(-c2ccc(CN3CCOCC3)cc2)sc1C(N)=O
active: [19] 18700 nM | [2] 5900 nM | [3] 4180 nM | [16] 83.3 nM | [4] 37.2 nM | [17] 3720 nM | [5] 18700 nM | [6] 16600 nM | [7] 743 nM | [8] 132 nM | [9] 833 nM | [18] 1480 nM | [11] 1660 nM | [12] 7430 nM | [13] 14800 nM | [14] 11800 nM
